From PubChem
KB-V1 MDR tox = qHTS assay for MDR1-selective chemotherapeutics: Primary screen using the drug-selected MDR subline cells KB-V1. KB-V1 MDR cells viability, CellTiter-Glo, 72 h. Potency, µM (highest dose often 46.1 µM), most hits filed as cytotoxic. actives 3.4% (n = 400,000). AID 1347076, 2019; note: % is set by controls: 0 for no effect and ±100 for the full control effect; nearly all actives have a fitted effect of over 60% in size
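KB-V1 cells (P-gp-expressing MDR subline of KB-3-1) in phenol-red-free DMEM with 10% FBS were exposed to library compounds over a concentration series for 72 h at 37 degrees C. Viability read by CellTiter-Glo luminescence; concentration-effect curves fitted after normalization.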
MCF10A rerep = A quantitative high throughput screen for small molecules that induce DNA re-replication in MCF 10a normal breast cells; MCF 10A DNA re-replication, Hoechst nuclear intensity, 48 h; actives 2.9% (n = 350,000); Potency, µM (series often up to 46.1 µM), inactives show at the highest dose activity, positive = re-replication, actives largely listed as activators; AID 624296, 2012; note: % of control where 0% means no effect; nearly all actives have a fitted effect of over 50% in size
ELG1 DNA repair = qHTS screen for small molecules that inhibit ELG1-dependent DNA repair in human embryonic kidney (HEK293T) cells expressing luciferase-tagged ELG1; Potency, µM (top dose mostly 46.1 µM), for the others: at the top dose activity change, negative = inhibition, hits mostly inhibitors; HEK293T ELG1-luciferase reporter, luminescence, 16 h; DNA damage induced by 5-fluorouridine; actives 2.3% (n = 330,000); note: % is set by controls: 0 for no effect and ±100 for the full control effect; nearly all actives have a fitted effect of over 55% in size
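Overnight (16 hr) co-exposure of 2,000 cells/well to 5-fluorouridine and compound at 37 °C preceded detection. Luciferase was quantified via ONE-Glo luminescence; loss of signal denotes inhibition.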
SW480 rerep = A quantitative high throughput screen for small molecules that induce DNA re-replication in SW480 colon adenocarcinoma cells; SW480 DNA re-replication, Hoechst DNA content imaging, 48 h; actives 1.8% (n = 340,000); Potency, µM (doses to about 46.1 µM), for the others: at the highest dose re-replication activation, hits mostly activators; AID 624297, 2012; note: % of control where 0% means no effect; nearly all actives have a fitted effect of over 55% in size
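Treated cells incubate 48 hr (37 C, 5% CO2), are stained 40 min with Hoechst, and nuclear fluorescence is enumerated; a rise in nuclei with high DNA signal marks re-replication.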
KB-3-1 cytotox = qHTS assay for MDR1-selective chemotherapeutics: Primary screen using the parental adenocarcinoma cell KB-3-1; KB-3-1 viability, CellTiter-Glo ATP luminescence, 72 h; Potency, µM (titrated, usually from 46.1 µM), usual class: cytotoxic; actives 1.4% (n = 400,000); AID 1347075, 2019; note: % is set by controls: 0 for no effect and ±100 for the full control effect; nearly all actives have a fitted effect of over 60% in size
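Luminescent ATP read-out (CellTiter-Glo) measures survival of drug-naive KB-3-1 cells after 72 h compound exposure at 37 °C. Titration series was screened from lowest to highest concentration, with DMSO vehicle plates as background controls.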
An asterisk follows results filed as active; i = inactive; ? = inconclusive; . = not tested or not shown; [ ] = another dose, or the depositor's remark. In the library only some 8.2% were active in any assay of this set; here they are far more common. Calls come from the whole dose curve; as a rule, active = well fitted curve in the direction sought with a large enough effect; inconclusive = small, poorly fitted or top-dose-only effect, or another doubt; inactive = no such curve, though single readings can be large; an effect the other way counts as inactive or inconclusive. Potency is the fitted concentration of half-maximal effect.

SMILES	KB-V1 MDR tox	MCF10A rerep	ELG1 DNA repair	SW480 rerep	KB-3-1 cytotox
CCOC(=O)CSC1=NC(=O)/C(=C\c2ccc(OC(C)=O)cc2)S1	?	2.59µM*	?	?	?
CCCCCCCCCc1nc2sc3c(c2c(=O)n1NC(=O)c1ccccc1[N+](=O)[O-])CC(C)(C)OC3	?	2.91µM*	?	-0.3%	i
CC1(C)CC(C(CC(=O)O)c2ccccc2)CCO1 (stereo not drawn)	i	-5.5%	-33.0%	-4.0%	i
COc1ccc(CN(CC2CCCO2)C(=O)CN2C(=O)COc3ccccc32)cc1OC (stereo not drawn)	i	7.9%	11.6µM*	-5.2%	i
Nc1ccc(O)c2c1C(=O)c1ccccc1C2=O	i	-37.4%	-19.9%	-84.7%	i
COc1ccc(N/C=C/c2nc(SC)nnc2C)cc1	i	?	-25.9%	14.6µM*	i
CCOc1ccccc1NC(=O)CN1C(=O)CC(c2ccco2)Sc2ccccc21 (stereo not drawn)	13µM*	.	.	.	?
CCOc1ccc(CCNC(=O)Cn2cccc2C(=O)c2ccccc2C)cc1OCC	4.61µM*	-0.6%	-11.5%	-5.0%	i
COc1ccc(S(=O)(=O)Nc2cc3c(cc2NCc2ccccc2)n(C)c(=O)n3C)cc1OC	i	.	.	.	i
CCC1CCCCN1C(=O)CSc1n[nH]c(-c2ccccc2Cl)n1 (stereo not drawn)	i	.	.	.	i
COc1cccc(/C=N/Nc2ccc(S(=O)(=O)O)cc2)c1O	i	-3.4%	?	-4.1%	i
O=C(NCc1cccnc1)/C(=C/c1ccc(-c2cccc(C(F)(F)F)c2)o1)NC(=O)c1ccccc1	16.4µM*	?	?	1.0%	i
Cc1nc(CC(=O)c2ccc(O)cc2O)cs1	i	-189.6%[0.0737 µM]	?	-2.6%	i
CCSc1nsc(NC(=O)Nc2cccc(F)c2)n1	?	16.4µM*	?	?	?
N#Cc1c(C(F)(F)F)cc(-c2ccccc2)[nH]c1=O	?	?	8.4%	13.8%	i
O=C1C(=O)N(Cc2ccccc2)C(=O)N1CCOc1ccccc1	?	13µM*	-11.2%	?	i
O=C(O)CCCc1ccc2ccc3cccc4ccc1c2c34	i	16.4µM*	0.0%	4.5%	i
Fc1cccc(F)c1/C=C/c1ccc2ccccc2n1	?	2.7%	?	.	i
C=CCOc1ccc(C2NC(=S)NC(C)=C2C(=O)c2ccccc2)cc1OC (stereo not drawn)	i	3.2%	-1.7%	12.5%	i
CCOC(=O)N/N=C/c1ccc(N(CC)CC)cc1O	?	23.1µM*	?	16.4µM*	20.6µM*
CS(=O)(=O)c1ccc(Cl)c(NC(=O)CN2C(=O)C3CCCCC3C2=O)c1 (stereo not drawn)	?	2.2%	10.6%	-2.4%	i
CN(CC(=O)Nc1ccc(F)cc1F)S(=O)(=O)c1ccc(C(=O)N2CCOCC2)s1	i	.	.	.	i
Cc1ccc(C(=O)/C=C/c2ccc(Br)cc2)o1	i	7.31µM*	?	18.4µM*	i
CC(=O)Nc1ccc(CNc2nc3cc(-c4ccsc4)sc3c(=O)n2C)cc1	23.1µM*	.	.	.	?
Cc1ccc(C)c(Cn2nnc3c(=O)[nH]c(C4CCN(S(=O)(=O)c5ccc(S(=O)(=O)NC6CC6)cc5)CC4)nc32)c1	?	1.4%	16.4µM*	21.8%	?
SMILES	KB-V1 MDR tox	MCF10A rerep	ELG1 DNA repair	SW480 rerep	KB-3-1 cytotox
N#Cc1c(N)n(C2CCCCC2)c2nc3ccccc3nc12	?	1.03µM*	12.2%	8.2µM*	?
CCCNC(=O)c1n[nH]c(=O)c2ccccc12	i	2.0%	7.8%	4.1%	i
COc1ccc(C(=O)/C=C/c2ccccc2)c(OC)c1	i	?	?	28.4%	?
O=C(Nc1ccccc1F)C(=Cc1sc(N2CCOCC2)nc1-c1ccccc1)C(=O)Nc1ccccc1F	i	3.26µM*	8.2µM*	?	i
Cc1c(C(=O)Nc2ccccc2Br)oc2ccc(S(=O)(=O)N3CCCCCC3)cc12	i	.	.	.	i
CCN(c1ccccc1)S(=O)(=O)c1ccc(OC)c(NC(=O)C2CCC2)c1	.	18.4µM*	-3.9%	?	.
COc1ccccc1N1C(C)=CC(=C(C#N)c2nc3ccccc3s2)C=C1C	i	?	?	18.4µM*	?
COc1ccc(C(=O)c2oc3ccccc3c2NC(=O)COc2c(C)cc(C)cc2C)cc1	i	.	.	.	i
COc1ccc(NS(=O)(=O)c2cc(NC(=O)Cc3cccs3)ccc2C)cc1	i	16.4µM*	?	?	i
COC(=O)[C@]1(Cc2ccccc2)N[C@H](c2ccc(-c3cc(C(C)=O)cs3)cc2)[C@@H]2C(=O)N(C)C(=O)[C@@H]21	i	-9.2%	7.5%	4.1%	i
CCC(C)(c1nnnn1-c1c(C)cccc1C)N(N=O)c1ccccc1Cl (stereo not drawn)	18.4µM*	?	-8.1%	.	?
COc1cc(-c2nc(-c3cccc(C(F)(F)F)c3)no2)cc(OC)c1OC	?	?	23.1µM*	-3.8%	?
O=C(Cc1ccc(F)cc1)Nc1cccc(-c2cn3c(n2)SCC3)c1	18.4µM*	11.7%	16.4µM*	-2.2%	i
COc1cc(/C=C2/NC(=O)N(Cc3ccccc3F)C2=O)cc(OC)c1OC	0.184µM*	4.2%	-24.8%	-11.2%	i
O=S(=O)(c1ccc2c(c1)nc(COc1ccc(Cl)cc1)n2CC1CCCO1)N1CCOCC1 (stereo not drawn)	23.1µM*	10.1%	?	8.4%	i
O=C(CSc1nc(-c2cccs2)cc(C(F)(F)F)n1)Nc1ccccc1Cl	i	.	.	.	i
COC(=O)CC1Oc2ccccc2-n2cc(-c3ccc(Cl)cc3)nc21 (stereo not drawn)	i	.	.	.	i
CC(Oc1ccccc1)C(=O)N=C1SC2CS(=O)(=O)CC2N1Cc1ccccc1 (stereo not drawn)	i	1.6%	10.3%	17.5%	i
O=C(CN1CCN(c2ccccc2O)CC1)Nc1ccccc1C(=O)NCCc1ccccc1	i	8.1%	?	-1.3%	?
COc1ccc(NC(=O)c2c(NC(=O)C(F)(F)F)sc3c2CCCCC3)cc1	i	.	.	.	i
Cc1ccccc1NC(=O)c1ccc(Nc2c([N+](=O)[O-])cc([N+](=O)[O-])c3ccccc23)cc1	16.4µM*	-2.7%	18.4µM*	6.3%	i
